Source: the supplement of paper PMC8728848
The entries come from a sample that favours the strongest signals as a whole.

Experiments:
Test in all cases: glycan array binding signal (z-score within array); higher = stronger binding
Details in all cases: glycan notation: IUPAC condensed, linker removed
[1] = target: Fuc(a1-2)Gal(b1-4)GlcNAc(b1-6)GalNAc
How it was run: (§1)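 Glycan array data were curated from 3228 arrays in the Consortium for Functional Glycomics database and kept only where the protein sequence was available. Glycan names were converted to IUPAC-condensed notation, and columns mapping to the same glycan were averaged. The binding signal is a within-array Z-score, averaged across arrays of the same protein sequence at different concentrations or buffers and across linkers. Negative Z-scores can be read as non-binding.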

[2] = target: Fuc(a1-2)[Gal(a1-4)]Gal(b1-4)GlcNAc
How it was run: as §1

[3] = target: Fuc(a1-2)[GalNAc(a1-3)]Gal
How it was run: as §1

[4] = target: Fuc(a1-2)[GalNAc(a1-3)]Gal(b1-4)GlcNAc(b1-2)Man
How it was run: as §1

[5] = target: Fuc(a1-3)GlcNAc
How it was run: as §1

[6] = target: Fuc(a1-3)[Gal(b1-4)]GlcNAc(b1-2)Man
How it was run: as §1

[7] = target: Fuc(a1-3)[Gal(b1-4)]GlcNAc(b1-3)Gal(b1-4)[Fuc(a1-3)]GlcNAc(b1-3)Gal(b1-4)[Fuc(a1-3)]GlcNAc
How it was run: as §1

[8] = target: Gal(a1-2)Gal
How it was run: as §1

[9] = target: Gal(a1-3)Gal(b1-4)Glc
How it was run: as §1

[10] = target: Gal(b1-3)GlcNAc(b1-2)Man(a1-3)[Gal(b1-3)GlcNAc(b1-2)Man(a1-6)]Man(b1-4)GlcNAc(b1-4)[Fuc(a1-6)]GlcNAc
How it was run: as §1

[11] = target: Gal(b1-3)[Fuc(a1-4)]GlcNAc(b1-3)Gal(b1-4)[Fuc(a1-3)]GlcNAc
How it was run: as §1

[12] = target: Gal(b1-4)GlcNAc(b1-2)Man(a1-3)[Gal(b1-4)GlcNAc(b1-2)Man(a1-6)]Man(b1-4)GlcNAc(b1-4)[Fuc(a1-6)]GlcNAc
How it was run: as §1

[13] = target: Gal(b1-4)GlcNAc(b1-2)[Gal(b1-4)GlcNAc(b1-6)]Man(a1-6)[Gal(b1-4)GlcNAc(b1-2)Man(a1-3)]Man(b1-4)GlcNAc(b1-4)[Fuc(a1-6)]GlcNAc
How it was run: as §1

[14] = target: Gal(b1-4)GlcNAc(b1-3)Gal(b1-3)GlcNAc
How it was run: as §1

[15] = target: Gal(b1-4)GlcNAc(b1-3)Gal(b1-4)GlcNAc(b1-2)Man(a1-3)[Gal(b1-4)GlcNAc(b1-3)Gal(b1-4)GlcNAc(b1-2)Man(a1-6)]Man(b1-4)GlcNAc(b1-4)[Fuc(a1-6)]GlcNAc
How it was run: as §1

[16] = target: Gal(b1-4)GlcNAc(b1-3)Gal(b1-4)GlcNAc(b1-3)Gal(b1-4)GlcNAc
How it was run: as §1

[17] = target: Gal(b1-4)GlcNAc(b1-3)Gal(b1-4)GlcNAc(b1-3)Gal(b1-4)GlcNAc(b1-3)Gal(b1-4)GlcNAc(b1-3)Gal(b1-4)GlcNAc(b1-2)Man(a1-3)[Gal(b1-4)GlcNAc(b1-3)Gal(b1-4)GlcNAc(b1-3)Gal(b1-4)GlcNAc(b1-3)Gal(b1-4)GlcNAc(b1-3)Gal(b1-4)GlcNAc(b1-2)Man(a1-6)]Man(b1-4)GlcNAc(b1-4)[Fuc(a1-6)]GlcNAc
How it was run: as §1

[18] = target: Gal(b1-4)GlcNAc(b1-3)GalNAc
How it was run: as §1

[19] = target: Gal(b1-4)GlcNAc6P
How it was run: as §1

[20] = target: GalNAc(a1-3)GalNAc(b1-3)Gal(a1-4)Gal(b1-4)GlcNAc
How it was run: as §1

[21] = target: GalNAc(b1-3)Gal(a1-4)Gal(b1-4)GlcNAc
How it was run: as §1

[22] = target: GalNAc(b1-4)GlcNAc(b1-2)Man(a1-3)[GalNAc(b1-4)GlcNAc(b1-2)Man(a1-6)]Man(b1-4)GlcNAc(b1-4)GlcNAc
How it was run: as §1

[23] = target: GlcA3S(b1-3)Gal(b1-4)GlcNAc(b1-2)Man
How it was run: as §1

[24] = target: GlcNAc(a1-4)Gal(b1-3)GlcNAc
How it was run: as §1

[25] = target: GlcNAc(b1-2)Man(a1-3)[GlcNAc(b1-2)Man(a1-6)]Man(b1-4)GlcNAc(b1-4)GlcNAc
How it was run: as §1

[26] = target: GlcNAc(b1-2)Man(a1-3)[GlcNAc(b1-2)Man(a1-6)]Man(b1-4)GlcNAc(b1-4)[Fuc(a1-6)]GlcNAc
How it was run: as §1

[27] = target: GlcNAc(b1-2)[GlcNAc(b1-4)]Man(a1-3)[GlcNAc(b1-4)][GlcNAc(b1-2)Man(a1-6)]Man(b1-4)GlcNAc(b1-4)GlcNAc
How it was run: as §1

[28] = target: GlcNAc(b1-2)[GlcNAc(b1-6)]Man(a1-6)[GlcNAc(b1-2)Man(a1-3)]Man(b1-4)GlcNAc(b1-4)[Fuc(a1-6)]GlcNAc
How it was run: as §1

[29] = target: GlcNAc(b1-3)Gal(b1-4)GlcNAc(b1-2)Man(a1-3)[GlcNAc(b1-3)Gal(b1-4)GlcNAc(b1-2)Man(a1-6)]Man(b1-4)GlcNAc(b1-4)[Fuc(a1-6)]GlcNAc
How it was run: as §1

[30] = target: GlcNAc(b1-3)Gal(b1-4)GlcNAc(b1-3)Gal(b1-4)GlcNAc(b1-2)Man(a1-3)[GlcNAc(b1-3)Gal(b1-4)GlcNAc(b1-3)Gal(b1-4)GlcNAc(b1-2)Man(a1-6)]Man(b1-4)GlcNAc(b1-4)[Fuc(a1-6)]GlcNAc
How it was run: as §1

[31] = target: Man(a1-3)[Man(a1-6)]Man(b1-4)GlcNAc(b1-4)[Fuc(a1-6)]GlcNAc
How it was run: as §1

[32] = target: MurNAc(b1-4)GlcNAc
How it was run: as §1

[33] = target: Neu5Ac(a2-3)Gal(b1-3)GalNAc(b1-4)[Neu5Ac(a2-3)]Gal(b1-4)Glc
How it was run: as §1

[34] = target: Neu5Ac(a2-3)Gal(b1-3)GlcNAc(b1-2)Man(a1-3)[GlcNAc(b1-4)][Neu5Ac(a2-3)Gal(b1-3)GlcNAc(b1-2)Man(a1-6)]Man(b1-4)GlcNAc(b1-4)GlcNAc
How it was run: as §1

[35] = target: Neu5Ac(a2-3)Gal(b1-3)[Fuc(a1-4)]GlcNAc(b1-3)Gal(b1-3)[Fuc(a1-4)]GlcNAc
How it was run: as §1

[36] = target: Neu5Ac(a2-3)Gal(b1-4)GlcNAc(b1-3)Gal(b1-4)GlcNAc(b1-3)GalNAc
How it was run: as §1

[37] = target: Neu5Ac(a2-3)Gal(b1-4)GlcNAc(b1-3)Gal(b1-4)GlcNAc(b1-3)[Neu5Ac(a2-3)Gal(b1-4)GlcNAc(b1-3)Gal(b1-4)GlcNAc(b1-6)]GalNAc
How it was run: as §1

[38] = target: Neu5Ac(a2-3)Gal(b1-4)GlcNAc(b1-6)GalNAc
How it was run: as §1

[39] = target: Neu5Ac(a2-3)Gal(b1-4)GlcNAc(b1-6)[Gal(b1-3)]GalNAc
How it was run: as §1

[40] = target: Neu5Ac(a2-3)Gal(b1-4)GlcNAc(b1-6)[Neu5Ac(a2-3)Gal(b1-3)]GalNAc
How it was run: as §1

[41] = target: Neu5Ac(a2-3)Gal(b1-4)GlcNAc6S
How it was run: as §1

[42] = target: Neu5Ac(a2-6)Gal(b1-4)GlcNAc(b1-2)Man(a1-3)[Neu5Ac(a2-6)Gal(b1-4)GlcNAc(b1-2)Man(a1-6)]Man(b1-4)GlcNAc(b1-4)[Fuc(a1-6)]GlcNAc
How it was run: as §1

[43] = target: Neu5Ac(a2-6)Gal(b1-4)GlcNAc(b1-3)Gal(b1-3)GlcNAc
How it was run: as §1

[44] = target: Neu5Ac(a2-8)Neu5Ac(a2-3)Gal(b1-4)Glc
How it was run: as §1

[45] = target: Neu5Ac(a2-8)Neu5Ac(a2-3)[GalNAc(b1-4)]Gal(b1-4)Glc
How it was run: as §1

[46] = target: Neu5Gc(b2-6)Gal(b1-4)GlcNAc
How it was run: as §1

APVPVTKLVCDGDTYKCTAYLDFGDGRWVAQWDTNVFHTG [PhoSpL (Pholiota squarrosa)]
glycan array binding signal (z-score) [1]: -0.46
glycan array binding signal (z-score) [2]: 0.637
glycan array binding signal (z-score) [3]: -0.032
glycan array binding signal (z-score) [4]: 0.067
glycan array binding signal (z-score) [5]: -0.427
glycan array binding signal (z-score) [6]: -0.336
glycan array binding signal (z-score) [7]: -0.179
glycan array binding signal (z-score) [8]: -0.168
glycan array binding signal (z-score) [9]: 0.101
glycan array binding signal (z-score) [10]: 6.05
glycan array binding signal (z-score) [11]: -0.256
glycan array binding signal (z-score) [12]: 13.4
glycan array binding signal (z-score) [13]: 8.42
glycan array binding signal (z-score) [14]: 0.027
glycan array binding signal (z-score) [15]: 1.94
glycan array binding signal (z-score) [16]: -0.517
glycan array binding signal (z-score) [17]: 0.488
glycan array binding signal (z-score) [18]: -0.135
glycan array binding signal (z-score) [19]: -0.747
glycan array binding signal (z-score) [20]: 0.539
glycan array binding signal (z-score) [21]: 0.249
glycan array binding signal (z-score) [22]: 1.41
glycan array binding signal (z-score) [23]: -0.16
glycan array binding signal (z-score) [24]: -0.307
glycan array binding signal (z-score) [25]: -0.238
glycan array binding signal (z-score) [26]: 4.77
glycan array binding signal (z-score) [27]: -0.113
glycan array binding signal (z-score) [28]: 4.35
glycan array binding signal (z-score) [29]: 2.47
glycan array binding signal (z-score) [30]: 1.44
glycan array binding signal (z-score) [31]: 6.32
glycan array binding signal (z-score) [32]: -0.337
glycan array binding signal (z-score) [33]: 0.143
glycan array binding signal (z-score) [34]: -0.151
glycan array binding signal (z-score) [35]: -0.57
glycan array binding signal (z-score) [36]: 0.1
glycan array binding signal (z-score) [37]: -0.169
glycan array binding signal (z-score) [38]: -0.386
glycan array binding signal (z-score) [39]: 0.254
glycan array binding signal (z-score) [40]: -0.322
glycan array binding signal (z-score) [41]: 0.087
glycan array binding signal (z-score) [42]: 4.01
glycan array binding signal (z-score) [43]: -0.422
glycan array binding signal (z-score) [44]: -0.197
glycan array binding signal (z-score) [45]: -0.373
glycan array binding signal (z-score) [46]: 0.132
